Compounds with a hit are over-represented: about 3.9% of the library has one in this group of screens.
BoNT F protease: blocks Botulinum neurotoxin F light chain protease; 360,000 tested, 0.22% active; Multiplex microsphere protease cleavage assay, flow cytometry; inhibition, % at 10 µM; in the data active = inhibition above about 35%, passing the limit was not always enough; inconclusive = no clear call, values can overlap the other calls; note: plate controls were buffer without enzyme for full effect and enzyme alone for no effect
Autofluor counter: flagged as autofluorescent in microsphere protease counterscreen. compound autofluorescence counterscreen, microsphere flow cytometry; stronger effect = higher value. fluorescence intensity (test concentration not listed). 360,000 tested, 3.1% active. AID 624483; in the data active = fluorescence intensity above about 16000; inconclusive = no clear call, values can overlap the other calls
BoNT A protease: blocks Botulinum neurotoxin A light chain protease; multiplex microsphere protease substrate cleavage, flow cytometry; inhibition, % at 10 µM; 360,000 tested, 0.17% active; AID 588499; note: plate controls were buffer without enzyme for full effect and enzyme alone for no effect
3CLpro inhibitor: SARS-CoV 3CLpro protease inhibition; 290,000 tested, 0.14% active; recombinant SARS-CoV 3CLpro, quenched FRET peptide cleavage; inhibition, % at 6 µM; in the data active = inhibition above about 12%
CCHFV vOTU inh: blocks the CCHF virus ovarian tumor domain protease; CCHFV vOTU protease, Pep-AMC fluorescence; inhibition, % at 11.5 µM; 370,000 tested, 0.55% active; AID 651958; in the data active = inhibition above about 30%; note: 0% = vehicle wells with enzyme and 100% = no enzyme wells
Anthrax LF inh2: blocks Bacillus anthracis lethal factor protease; P15917; multiplex microsphere protease cleavage assay, LF; inhibition, % at 10 µM; 360,000 tested, 0.12% active; note: plate controls were buffer without enzyme for full effect and enzyme alone for no effect
Target sequence (P15917 whole entry, looked up): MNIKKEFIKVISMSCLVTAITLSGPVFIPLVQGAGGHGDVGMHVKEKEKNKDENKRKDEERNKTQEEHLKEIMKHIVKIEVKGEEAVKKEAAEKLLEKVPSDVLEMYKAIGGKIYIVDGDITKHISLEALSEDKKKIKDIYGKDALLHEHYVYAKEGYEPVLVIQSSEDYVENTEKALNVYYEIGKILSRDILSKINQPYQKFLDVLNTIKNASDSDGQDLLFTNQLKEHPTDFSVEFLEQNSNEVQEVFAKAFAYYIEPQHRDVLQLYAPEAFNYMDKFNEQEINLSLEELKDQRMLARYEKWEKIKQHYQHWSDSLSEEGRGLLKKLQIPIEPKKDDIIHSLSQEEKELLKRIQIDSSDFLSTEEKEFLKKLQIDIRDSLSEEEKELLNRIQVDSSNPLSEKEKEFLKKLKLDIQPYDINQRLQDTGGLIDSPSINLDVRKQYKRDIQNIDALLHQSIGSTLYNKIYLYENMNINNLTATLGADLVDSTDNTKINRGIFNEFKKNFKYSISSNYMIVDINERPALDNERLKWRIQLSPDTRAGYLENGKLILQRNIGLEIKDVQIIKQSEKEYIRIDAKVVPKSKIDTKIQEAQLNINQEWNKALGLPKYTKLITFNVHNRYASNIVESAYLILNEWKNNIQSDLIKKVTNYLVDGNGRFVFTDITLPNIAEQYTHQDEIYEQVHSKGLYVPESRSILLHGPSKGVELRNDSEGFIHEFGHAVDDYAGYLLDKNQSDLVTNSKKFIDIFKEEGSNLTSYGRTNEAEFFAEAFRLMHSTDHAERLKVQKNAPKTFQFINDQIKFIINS
The depositor's hits bear a star; u = inconclusive; x = no result shown. Cut-off read from the data, not from the text of the source, unless noted: active = inhibition above about 30%; inconclusive = no clear call, values can overlap the other calls; inactive = below that.

SMILES | BoNT F protease | Autofluor counter | BoNT A protease | 3CLpro inhibitor | CCHFV vOTU inh | Anthrax LF inh2
COc1ccc2ccccc2c1C=NNC(=O)c1cc(-c2ccc(C)cc2)n[nH]1 | x | x | x | x | 1.4 | x
CN(C)CC(=O)Nc1cc(C(F)(F)F)ccc1Cl | -1.4 | u | -0.5 | 0.0 | 7.3 | -13.1
CCOc1ccccc1CNC(=O)C1CCN(c2nnc(C)c3c(C)n(-c4ccc(C)cc4)nc23)CC1 | 11.4 | 12373 | -1.9 | -1.4 | 19.0 | 4.1
Cc1noc(C)c1C(=O)N1CCC2(CC1)OCCO2 | -2.2 | 20724* | -2.3 | -5.3 | 4.7 | -1.1
COc1cc(C2C(C#N)=C(N)Oc3c2oc(CO)cc3=O)ccc1OC(C)C (stereo unspecified) | -2.0 | 20218* | u | -3.4 | -5.1 | -1.2
CCCn1c(-c2ccc(OC)cc2)nc2nc3ccccc3nc21 | 2.4 | 22319* | 3.4 | 4.7 | -20.1 | 5.8
CCOC(=O)c1c(C)c(C(=O)NCc2ccc(OC)cc2)c(C)n1C | -6.8 | 2229 | 1.7 | 5.9 | 1.3 | 1.4
COc1ccc(C2C(C(C)=O)=C(O)C(=O)N2c2cccnc2)c(OC)c1 (stereo unspecified) | -2.1 | 16553* | -0.7 | 1.4 | 3.2 | -4.3
N#C/C(=C/c1ccc(Sc2nc3ccccc3[nH]2)o1)c1cccc(Br)c1 | -3.4 | 2873 | 0.3 | 0.5 | -5.6 | -1.0
O=C(O/N=C1/CCSc2ccccc21)c1ccc(F)cc1 | -6.0 | 24780* | u | 6.3 | x | -2.8
CCN1CCCCC(NC(=O)c2ccc(C)cc2)C1=O (stereo unspecified) | x | x | x | x | 4.7 | x
Cc1onc(-c2c(F)cccc2Cl)c1-c1ncc(-c2ccc(Cl)cc2)o1 | x | x | x | x | 15.8 | x
CCOc1ccc(CNC(=O)C2CCN(c3nnc(C)c4c(C)n(-c5ccc(C)cc5)nc34)CC2)cc1 | 10.4 | 17592* | -4.9 | 0.5 | -14.8 | 5.1
O=C(NCc1ccc(Cl)cc1Cl)c1ccccn1 | -2.7 | 24310* | -3.0 | 1.5 | 0.6 | -0.3
O=C(/C=C/c1ccccc1)NCCC1=CCCCC1 | -5.0 | 2556 | -0.1 | 5.2 | -10.0 | 2.2
COc1cccc(N2CC(C(=O)OC(C)C(=O)c3ccccc3)CC2=O)c1 (stereo unspecified) | -1.0 | 22234* | u | 0.2 | 6.8 | -0.7
CCOC(=O)Cc1csc(NC(=O)c2ccco2)n1 | -0.2 | 20219* | 1.1 | 7.8 | -4.2 | -6.3
CN(c1ccc(Cl)cc1)c1cc(=O)n(C)c2ccccc12 | 23.4 | 4663 | 0.9 | 3.8 | 17.6 | -2.6
CC(C)Oc1ccc(S(=O)(=O)N2CCOCC2)cc1NC(=O)CC1OC(=O)c2ccccc21 (stereo unspecified) | 3.0 | u | -5.1 | x | -10.1 | -0.9
O=C(O)CCCN1C(=O)/C(=C\c2ccco2)SC1=S | -2.2 | 4431 | -1.2 | 1.5 | 1.7 | 6.1
O=C1Cc2cc(S(=O)(=O)N3CCN(c4cccc(Cl)c4)CC3)ccc2N1 | 4.1 | 4168 | 0.2 | -4.4 | 3.3 | -2.0
COc1ccccc1CN(C)C(=O)C1CCCN(c2nc3ccccc3o2)C1 (stereo unspecified) | x | x | x | x | -7.2 | x
CCOC(=O)Cn1cc(CN2C(C(=O)OC)CN(Cc3ccc(C)cc3)CCS2(=O)=O)nn1 (stereo unspecified) | x | x | x | x | 0.5 | x
COc1ccc(C2CC(c3cccs3)=NN2S(C)(=O)=O)cc1OC (stereo unspecified) | -1.2 | 4403 | 2.5 | -3.6 | -7.3 | -3.4
Cc1ccccc1NC(=O)c1ocnc1C | -6.7 | 5817 | 0.3 | -0.4 | -1.4 | 4.4
SMILES | BoNT F protease | Autofluor counter | BoNT A protease | 3CLpro inhibitor | CCHFV vOTU inh | Anthrax LF inh2
O=C(c1cccn2c(=O)c3ccccc3nc12)N1CCN(c2ccccn2)CC1 | -2.1 | 23291* | -3.1 | -1.0 | -5.7 | 2.0
COc1cc(NC(=O)NS(=O)(=O)c2ccc(C)cc2)cc(OC)c1 | -7.1 | 20395* | u | -6.0 | -5.9 | -6.4
Cc1c(Cl)cccc1NC(=O)CC(C(=O)O)C1CCCO1 (stereo unspecified) | 0.5 | 22699* | 0.7 | 0.7 | -2.8 | -2.7
CCCN1C=CC(=C/C=C(\C#N)C(=O)OCC)C=C1 | x | x | x | 2.7 | x | x
FC(F)(F)c1cccc(Cn2nnnc2-c2cccc(C(F)(F)F)c2)c1 | -8.4 | 24655* | u | 7.1 | 7.9 | -0.2
C/C(=N/NC(=O)c1cccnc1)c1cccc(O)c1 | x | x | x | x | 3.8 | x
Cc1ccc(S(=O)(=O)CC(CN2CCOCC2)N2CCOCC2)cc1 (stereo unspecified) | -2.4 | 2503 | -0.2 | -0.5 | -3.7 | -0.1
CSc1nc2c(c(-c3ccccc3)c1C#N)CCC2 | 2.7 | 21295* | u | -0.8 | -1.2 | 0.9
O=C1N(CCCN2C(=O)C3(OCCO3)c3ccccc32)c2ccccc2C12OCCO2 | -5.1 | 21454* | -5.7 | 0.3 | 6.5 | 0.5
CCOC(=O)c1c(C)c(C(=O)NCc2ccccc2OC)c(C)n1C | -6.4 | 22066* | -4.7 | -1.0 | 6.1 | 1.2
CCOC(=O)C1=C(C)N=C2c3ccccc3C(=O)C2C1c1ccc(Cl)cc1 (stereo unspecified) | -11.4 | 9186 | -0.2 | 1.0 | 15.3 | -7.8
FC(F)(F)/C(=N\P(=S)(N1CCOCC1)N1CCOCC1)N1CCOCC1 | 13.2 | 17852* | u | -5.3 | x | -8.7
COc1ccc(S[C@]2(C(=O)N(C)C)CC(=O)N(C(=O)/C=C/c3ccccc3)[C@@H]2c2ccc(OC)cc2)cc1 | x | x | x | x | 9.1 | x
COC(=O)[C@]12C[C@H](CC(=O)N3CCOCC3)C(=O)N(CCc3ccc(OC)c(OC)c3)C1=C[C@H](COCc1ccccc1)O[C@@H]2C | x | x | x | x | -9.9 | x
COc1ccc(C=NNC(=O)Cc2cc(=O)[nH][nH]2)c(OC)c1 | x | x | x | x | -0.1 | x
O=C(c1cccc(S(=O)(=O)N2CCCCCC2)c1)N1CCN(c2ccccc2)CC1 | -4.4 | 4203 | -1.0 | 6.1 | 8.0 | -2.3
CC(C)Cc1nc2oc3c(N4CCN(CCO)CC4)ncnc3c2c2c1CCCC2 | -4.6 | 10925 | -0.5 | -0.4 | 1.1 | -2.5
COc1ccccc1OCC(O)Cn1c(=N)n(Cc2ccccc2)c2ccccc21 (stereo unspecified) | -1.3 | 24188* | -0.6 | 1.4 | 3.6 | -2.3
COc1ccccc1N1CCN(C(=O)c2cc(-c3ccc(Cl)cc3)on2)CC1 | -4.6 | 24151* | -2.9 | -7.2 | -3.5 | -2.7
CCOC(=O)c1ccc(-c2cccc(C(F)(F)F)c2)nc1C | -2.8 | 22705* | 0.8 | -2.3 | -6.5 | -1.5
CC(Cl)C(=O)N1CCC(C(=O)NCC2COc3ccccc3O2)CC1 (stereo unspecified) | x | x | x | x | -3.2 | x
CC(C(=O)NC(=O)NC1CCCCC1)N1CCN(C(c2ccccc2)c2ccccc2)CC1 (stereo unspecified) | -6.8 | 16823* | -1.9 | 8.5 | -6.0 | -6.6
O=C(CCl)Nc1cccc(-c2cnc3ccccc3n2)c1 | 12.4 | 3383 | 0.2 | -0.7 | 11.4 | 1.2
Cc1ccc(C)c(NC(=S)NNC(=O)c2csc(C)c2C)c1 | -7.4 | 2435 | -0.2 | 2.7 | -9.1 | 0.1
O=C(Oc1ccc(Br)cc1)C1CCN(C2=NS(=O)(=O)c3ccccc32)CC1 | 5.4 | u | -0.3 | x | 0.8 | 0.4
COc1ccc(OC)c(-n2c(-c3cccc(C)c3)n[nH]c2=S)c1 | -3.4 | 2194 | 0.1 | 0.8 | 3.6 | 0.1
CCOC(=O)Cc1csc(NC(=O)COc2ccccc2)n1 | -2.8 | 22960* | -1.8 | 7.3 | -2.9 | -2.0

Compound activity deposited in PubChem by several laboratories.
